Reference: publication PMC4552634, “A New Set of Chemical Starting Points with Plasmodium falciparum Transmission-Blocking Potential for Antimalarial Drug Discovery” (PLoS ONE, 2015)
Where two headings read alike, the source gives them in different places. The whole screen tested about 13,000 compounds, of which about 3,200 (25%) showed an effect of 50% or more. Some of the results follow.

System: P. falciparum stage V gametocytes
Parameters: BacTiter-Glo ATP luminescence viability of purified stage V gametocytes in 384-well plates, per cent inhibition versus DMSO
Details: 48 h, 5 µM, inhibitor

With `COc1ccc(C2CC(c3cccs3)=NN2C(=O)c2ccccc2)cc1OC` (stereo not drawn) [TCMDC-123755] the “% Inhibition” value was -49.1%.
For `COc1ccc(-c2ccccc2)cc1NC(=S)NC1CCC(CN2CCC(c3c[nH]c4ccccc34)CC2)CC1` (stereo not shown) [TCMDC-140182], the “% Inhibition” value (% Inhibition) was 85.27%.
For `Cc1cccc2[nH]c(-c3ccc(-c4ccc(NC(=O)CN5CCN(C)CC5)cc4)cc3)nc12` [TCMDC-136975], the “% Inhibition” value was 64.7%.
For `COc1ccc(-c2ccc(NC(=O)c3ccccc3)cc2)cc1CN1CCCN(C)CC1` [TCMDC-132535], the “% Inhibition” value was 93.82%.
With `COc1ccc(C2C(C(=O)Nc3cc(C)ccc3OC)c3ccccc3C(=O)N2C)cc1` (stereo not shown) [TCMDC-123595] the “% Inhibition” value was 25.42%.
For `Cc1c(Oc2ccc(-n3ccnc3)cc2)ncnc1N1CCC2(CC1)CNCc1ccccc12` [TCMDC-137157], the “% Inhibition” value was 6.86%.
For `CN(CCNCc1ccc(-c2cccc(-c3nc4ccccc4[nH]3)c2)cc1)S(C)(=O)=O.O=C(O)C(F)(F)F` [TCMDC-132561], the “% Inhibition” value was 23.76%.
`COc1ccc2nc(Nc3nc4ccncc4[nH]3)sc2c1` [TCMDC-131950] was tested, and the “% Inhibition” value was 20.19%.
In the case of `CCCc1cc(Cc2cnc(N)nc2N)cc(CCC)c1OC` [TCMDC-137694], the “% Inhibition” value was -10.37%.
For `O=c1[nH]c(Cc2ccccc2)nc2ccc(Cl)cc12` [TCMDC-123986], the “% Inhibition” value was 41.17%.
For `CCN(CC)CC#Cc1ccc2[nH]c(C)c(Cl)c(=O)c2c1` [TCMDC-136162], the “% Inhibition” value was 0.7622%.
In the case of `Cc1cccc2nc(-c3ccc(-c4ccc(CNCc5cccc(N)c5)cc4)cc3)[nH]c12.O=C(O)C(F)(F)F` [TCMDC-132938], the “% Inhibition” value was -30.59%.
`COc1ccc(CNCc2ccsc2)cc1-c1ccc(S(=O)(=O)NCCN2CCCC2)c(C)c1` [TCMDC-132225] was tested, and the “% Inhibition” value was 105.9%.
In the case of `Cc1cccc2nc(-c3ccc(-c4cccc(CN5CCN(c6ccncc6)CC5)c4)s3)[nH]c12.O=C(O)C(F)(F)F` [TCMDC-132917], the “% Inhibition” value was 20.85%.
`COc1ccc2nccc([C@@H](O)CN3CCC(NCc4cc5cccc(O)c5c(=O)[nH]4)CC3)c2c1` [TCMDC-141223] was tested, and the “% Inhibition” value was 13.37%.
For `COCCOc1ccc(Nc2nccc(-c3c(-c4cccc(NC(=O)c5c(F)cccc5F)c4)nn4ccccc34)n2)cc1Cl` [TCMDC-135955], the “% Inhibition” value was -12.66%.
`N#Cc1cccc(Nc2ncc3c(-c4cccc(NC(=O)Cc5cccc(Cl)c5)c4)c[nH]c3n2)c1` [TCMDC-134682] was tested, and the “% Inhibition” value was 19.68%.
`c1ccc(-c2cc3cccc(-c4nc5ccncc5[nH]4)c3o2)cc1` [TCMDC-140516] was tested, and the “% Inhibition” value was 7.065%.
For `O=C(/C=C/c1cccs1)NC1CCC(CN2CCC(c3c[nH]c4ccccc34)CC2)CC1` (stereo not shown) [TCMDC-139759], the “% Inhibition” value was 42.82%.
In the case of `CN(C)Cc1ccc(-c2ccc3c(Nc4ccc(Oc5ccccn5)cc4)ccnc3c2)o1` [TCMDC-138425], the “% Inhibition” value was 93.82%.
For `COc1cc2c(cc1OC)C(C(=O)Nc1cc(OC)c(OC)c(OC)c1)C(c1ccc(SC)cc1)N(C)C2=O` (stereo not shown) [TCMDC-125151], the “% Inhibition” value was 59.65%.
In the case of `COc1cc(NC(=O)C(c2ccc(Cl)cc2)C(C)C)cc(OC)c1` (stereo not drawn) [TCMDC-124823], the “% Inhibition” value was 74.52%.
For `c1ccc(COc2ccc(Nc3ncnc4cnc(-c5ccc(CN6CCCCC6)o5)cc34)cc2)cc1` [TCMDC-137775], the “% Inhibition” value was -26.66%.
`Cc1cc(Nc2ccc(C(C)(C)C)cc2)c2[nH]ncc2n1` [TCMDC-131536] was tested, and the “% Inhibition” value was -25.63%.
With `Cc1nc(N)nc(N)c1OCCCCOc1ccccc1` [TCMDC-131353] the “% Inhibition” value was -22.41%.
For `CCCCNC(=O)[C@@H]1CCCN1C(=O)c1ccc(O)c(-c2ccc(Cl)c(Cl)c2)c1` [TCMDC-140837], the “% Inhibition” value was 7.64%.
For `CCOc1cc(Cc2cnc(N)nc2N)cc(OCC)c1O` [TCMDC-137181], the “% Inhibition” value was 40.77%.
In the case of `O=c1cc(NCCCNCc2cc3c(Cl)cc(Cl)cc3[nH]2)[nH]c2ccccc12` [TCMDC-139789], the “% Inhibition” value was 2.174%.
With `COC(=O)c1ccc(CC(C)NCC(O)c2ccc(Cl)c(Cl)c2)cc1` (stereo not shown) [TCMDC-131431] the “% Inhibition” value was 21.35%.
For `O=C(NCCc1ccccc1)N(Cc1ccc(-c2cccc(CN3CCNCC3)c2)cc1)C1CCN(Cc2ccccc2)CC1` [TCMDC-139635], the “% Inhibition” value was 105.4%.
`CC[C@H]1CN2CC[C@@H]1C[C@H]2[C@H](O)c1ccnc2ccc(Cl)cc12` [TCMDC-141353] was tested, and the “% Inhibition” value was -5.728%.
With `O=C(NC1CCCc2ccccc21)[C@@H]1CCCN1C(=O)c1ccc(O)c(-c2cccc([N+](=O)[O-])c2)c1` (stereo partly drawn) [TCMDC-140798] the “% Inhibition” value was 18.58%.
For `O=S(=O)(NCCN1CCCC1)c1ccc(-c2ccc(CNCc3ccc(F)cc3)cc2)s1` [TCMDC-132284], the “% Inhibition” value was 66.59%.
`Cc1cccc2nc(-c3ccc(-c4ccc(CNCc5cnn(-c6ccccc6)n5)cc4)cc3)[nH]c12.O=C(O)C(F)(F)F` [TCMDC-132974] was tested, and the “% Inhibition” value was 25.92%.
With `COc1cc2nc(N(C)C)nc(Nc3ccc4c(cnn4Cc4ccccc4)c3)c2cc1OC` [TCMDC-138082] the “% Inhibition” value was 11.6%.
For `c1cc(CNCC2CCCO2)cc(-c2csc(-c3nc4ccccc4[nH]3)c2)c1` (stereo not shown) [TCMDC-133108], the “% Inhibition” value was -15.46%.
In the case of `CN(C(=O)/C=C/c1c(Cl)cccc1Cl)C1CCN(CCCCCNC(=O)/C=C/c2ccc(Cl)c(Cl)c2)CC1` [TCMDC-139995], the “% Inhibition” value was -22.04%.
With `CN1CCCC1CCNCc1ccc(-c2ccc(CNCCc3ccccc3)cn2)cc1` (stereo not shown) [TCMDC-141617] the “% Inhibition” value was 85.17%.
In the case of `CO/C(=C\C=C\c1cc2cc(Cl)c(Cl)cc2[nH]1)C(=O)NCCCN1CCN(Cc2ccccc2)CC1` [TCMDC-139257], the “% Inhibition” value was -24.43%.
With `CN(C)C(CNC(=O)c1cc(-c2ccncc2)c(-c2cc3ccccc3[nH]2)o1)c1ccccc1` (stereo not drawn) [TCMDC-135864] the “% Inhibition” value was 29.45%.
With `COc1ccc2ncc(C#N)c(CCN3CCC(NCc4cnc5c(c4)OCCO5)CC3)c2n1` [TCMDC-135230] the “% Inhibition” value was 35.06%.
`N#Cc1cc([N+](=O)[O-])ccc1-n1nc(-c2cccc(Cl)c2)n(Cc2ccco2)c1=S` [TCMDC-134717] was tested, and the “% Inhibition” value was 102.9%.
For `CC(C)CN1CCC(COc2ccc3ncn(-c4cc(O[C@H](C)c5ccccc5C(F)(F)F)c(C(N)=O)s4)c3c2)CC1` [TCMDC-135856], the “% Inhibition” value was 86.18%.
For `CS(=O)(=O)c1ccc(CNCc2ccc(-c3cccc(-c4nc5ccc(C(F)(F)F)cc5[nH]4)c3)cc2)cc1` [TCMDC-132897], the “% Inhibition” value was 17.9%.
In the case of `COc1ccc(NC(=O)/C=C/c2ccc(Cl)c(Cl)c2)cc1N1CCN(C)CC1` [TCMDC-139042], the “% Inhibition” value was -34.01%.
For `COc1ccc(NC(=O)Nc2cccc(-c3ccc(-c4nc5ccc(C(F)(F)F)cc5[nH]4)cc3)c2)cc1` [TCMDC-133244], the “% Inhibition” value was -27.48%.
In the case of `Cc1cccc(CNc2nc(C)cc(N[C@@H](Cc3ccccc3)C(=O)NC3CCCC3)n2)c1` [TCMDC-134886], the “% Inhibition” value was 14.7%.
`O=C(Nc1ccc(Oc2ccccc2)cc1)N[C@H]1CCN(Cc2ccc(OCCCN3CCCCC3)cc2)C1` [TCMDC-141786] was tested, and the “% Inhibition” value was 96.23%.
For `CCCCN(Cc1cccc(C(F)(F)F)c1Cl)c1ccc(C(O)(C(F)(F)F)C(F)(F)F)cc1` [TCMDC-135213], the “% Inhibition” value was -4.716%.
For `COc1ccc(-c2ccccc2)cc1NC(=S)NC1CCC(CN2CCC(c3c[nH]c4ccccc34)CC2)CC1` (stereo not shown) [TCMDC-140200], the “% Inhibition” value (% Inhibition) was 105.5%.
`COc1cc(NCCCNC(=O)c2cc3c(Cl)cc(Cl)cc3[nH]2)nc2ccccc12` [TCMDC-140360] was tested, and the “% Inhibition” value was 30.45%.
For `Cc1ccc(-c2nnc(Nc3ccc(OCC(N)=O)cc3)c3ccccc23)cc1S(=O)(=O)NCC1CCCO1` (stereo not shown) [TCMDC-125617], the “% Inhibition” value was -6.517%.
`COc1nc2c(CCN3CC[C@H](NCc4cc(C#N)c5c(c4)OCCO5)[C@H](O)C3)ccnc2cc1F` [TCMDC-135968] was tested, and the “% Inhibition” value was 5.29%.
For `Fc1ccc2nc(-c3cccc(-c4cccc(CNCc5ccccc5)c4)c3)[nH]c2c1` [TCMDC-132699], the “% Inhibition” value was -56.67%.
With `Cc1cccc2[nH]c(-c3ccc(-c4cccc(NC(=O)Nc5ccc6c(c5)OCO6)c4)cc3)nc12` [TCMDC-133166] the “% Inhibition” value was -1.928%.
`CN1CCN(CC(=O)Nc2cccc(-c3ccc(-c4nc5ccc(C(F)(F)F)cc5[nH]4)cc3)c2)CC1` [TCMDC-136984] was tested, and the “% Inhibition” value was -3.609%.
With `Cc1cccc(-n2nc(C)c3c2NC(=O)CC3C(=O)c2ccc(Cl)s2)c1` (stereo not shown) [TCMDC-124735] the “% Inhibition” value was 9.48%.
With `Cc1nc(N)nc(N)c1C#CC1CCCC1` [TCMDC-137728] the “% Inhibition” value was 11.69%.
`CCCCCCN1CCC(NCc2cccc3ccccc23)CC1` [TCMDC-141665] was tested, and the “% Inhibition” value was -97.34%.
With `Cc1ccc(S(C)(=O)=O)cc1/C=C/C(=O)O` [TCMDC-139220] the “% Inhibition” value was 3.947%.
`O=C(NC1CC1)c1ccc(N2CCN(Cc3ccc(Cl)cc3)CC2)nc1` [TCMDC-134579] was tested, and the “% Inhibition” value was -1.025%.
With `COc1ccc2nc(-c3cc(-c4ccc(NC(C)=O)cc4)cnc3N)[nH]c2c1` [TCMDC-135365] the “% Inhibition” value was -4.081%.
With `COc1cccc(NC(=O)CSc2nc(-c3ccccc3Cl)ns2)c1` [TCMDC-123544] the “% Inhibition” value was 62.62%.
In the case of `Cc1ccc2nc(C)cc(NN=Cc3ccccc3Cl)c2c1` [TCMDC-142062], the “% Inhibition” value was -47.12%.
